# Data reported in PubChem BioAssay (NCATS).
# Inconclusive results are not listed. Activity calls are given as the source filed them. Unless noted, calls follow the shape of the dose curve; as a rule, active = well fitted curve in the direction sought with a large enough effect; inconclusive = small, poorly fitted or top-dose-only effect, or another doubt; inactive = no such curve, though single readings can be large; an effect the other way counts as inactive or inconclusive.
# Tests used:
# [1] = KB-8-5-11 P-gp reporter qHTS against the NCATS DSHEA and TCM libraries (AID 1919977); also: 0% is about no effect
# Method in brief: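 Cells were seeded, allowed ~4 h to attach, dosed by pin tool (substance titrations), incubated ~72 h at 37C, then lysed with CellTiter-Glo for 30 min at room temperature before luminescence reading.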
# [2] = Quantitative High-Throughput drug screen in 47 multiple myeloma cell lines against the NCATS MIPE library collection: XG1_PLB cell viability assay (AID 1919866); also: nearly all actives have a fitted effect of over 35% in size; also: potency is read from the fitted curve at half-maximal effect
# Method in brief: (§1)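 500 cells/well per myeloma line exposed to pinned MIPE 4.0 compounds for 48 h at 37 °C, 5% CO2. Viability read as ATP by CellTiter-Glo luminescence, normalised to DMSO-only (100%) and media-only (0%) wells.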
# [3] = Quantitative High-Throughput drug screen in 47 multiple myeloma cell lines against the NCATS MIPE library collection: VP6_DJ cell viability assay (AID 1919867); also: nearly all actives have a fitted effect of over 40% in size; also: potency is read from the fitted curve at half-maximal effect
# Method in brief: as §1
# [4] = Quantitative High-Throughput drug screen in 47 multiple myeloma cell lines against the NCATS MIPE library collection: PE2_PLB cell viability assay (AID 1919869); also: nearly all actives have a fitted effect of over 35% in size; also: potency is read from the fitted curve at half-maximal effect
# Method in brief: as §1
# [5] = Quantitative High-Throughput drug screen in 47 multiple myeloma cell lines against the NCATS MIPE library collection: PCM6_Riken cell viability assay (AID 1919870); also: nearly all actives have a fitted effect of over 30% in size; also: potency is read from the fitted curve at half-maximal effect
# Method in brief: as §1
# [6] = Quantitative High-Throughput drug screen in 47 multiple myeloma cell lines against the NCATS MIPE library collection: OPM2_DSMZ cell viability assay (AID 1919872); also: nearly all actives have a fitted effect of over 30% in size
# Method in brief: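 Steps: seed 500 cells per well; pin-transfer MIPE 4.0 library; incubate 48 h at 37C, 5% CO2, humidified; add CellTiter-Glo, 5 min room temperature; read luminescence.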
# [7] = Quantitative High-Throughput drug screen in 47 multiple myeloma cell lines against the NCATS MIPE library collection: KMS28BM_JCRB cell viability assay (AID 1919874); also: nearly all actives have a fitted effect of over 35% in size
# Method in brief: as §1
# [8] = qHTS drug screen for cell cycle checkpoint inhibitors in PARPi-resistant BRCA-mutant ovarian cancer cell lines. (AID 1963452; calls by dose curve; also: potency is read from the fitted curve at half-maximal effect); conditions: PEO1/OlaR viability, CellTiter-Glo luminescence, 96 h; for Z-AUC: stronger effect = lower value
# Method in brief: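 PEO1, PEO4 and PEO1/OlaR ovarian cancer cells, 600 per well, exposed 96 h at 37C to a dilution series. Viability read by CellTiter-Glo luminescence, normalized to DMSO and empty wells; activity summarized as Z-AUC.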
# [9] = qHTS for identification of novel therapeutic agents for treatment of microphthalmiaassociated transcription factor (MiT) renal cell carcinoma (RCC) (AID 1963991); conditions: CellTiter-Glo, 48 h, stronger effect = lower value
# Method in brief: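 Curves over 11 concentrations were fitted to CellTiter-Glo luminescence, scaled between empty wells (0%) and DMSO (100%) viability. Cells were UOK109, UOK124 and UOK145 TFE3-fusion RCC lines at 500/well, exposed 48 hours at 37 C.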
# [10] = qHTS profiling for inhibitors of Plasmodium falciparum proliferation (AID 504749); also: nearly all actives have a fitted effect of over 60% in size; also: potency is read from the fitted curve at half-maximal effect;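 as to activity, negative = inhibition: 0% = DMSO vehicle and full inhibition = artemisinin control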; conditions: P. falciparum in erythrocytes, SYBR Green DNA, 72 h
# Method in brief: (§2)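 P. falciparum-infected erythrocytes (0.3% parasitemia, 2.5% hematocrit) incubated with compound 72 h at 37 C, 5% CO2. Parasite DNA detected by SYBR Green after lysis, overnight at room temperature; normalised to 0.29 uM artemisinin and DMSO.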
# [11] = tested on: 3D7; assay: as above; conditions: P. falciparum in erythrocytes, SYBR Green DNA, 72 h; series mostly up to 28.7 µM
# Method in brief: as §2
# [12] = tested on: 7G8; assay: as above; conditions: P. falciparum in erythrocytes, SYBR Green DNA, 72 h; series mostly up to 28.7 µM
# Method in brief: as §2
# [13] = Quantitative High-Throughput drug screen in 47 multiple myeloma cell lines against the NCATS MIPE library collection: UTMC2_PLB cell viability assay (AID 1919868); also: nearly all actives have a fitted effect of over 55% in size; also: potency is read from the fitted curve at half-maximal effect
# Method in brief: as §1
# [14] = Quantitative High-Throughput drug screen in 47 multiple myeloma cell lines against the NCATS MIPE library collection: RPMI8226_ATCC cell viability assay (AID 1919871); also: nearly all actives have a fitted effect of over 30% in size; also: potency is read from the fitted curve at half-maximal effect
# Method in brief: as §1
# [15] = Quantitative High-Throughput drug screen in 47 multiple myeloma cell lines against the NCATS MIPE library collection: KMS11_JCRBsus cell viability assay (AID 1919873); also: nearly all actives have a fitted effect of over 50% in size; also: potency is read from the fitted curve at half-maximal effect
# Method in brief: as §1
# [16] = measured here: PEO1 parental Z-AUC
# [17] = TFE3-RCC UOK109 viability, measured here: UOK109 Z-AUC
# [18] = TFE3-RCC viability, measured here: UOK124 Z-AUC
# [19] = TFE3-RCC viability, measured here: UOK145 Z-AUC
# [20] = at 28.7 µM (top of the series), parasite line A
# [21] = at 28.7 µM (top of the series), parasite line B
structure (smiles),measurement,setting,value
O=C(O)c1cccnc1,outcome,[1],inactive
CN1C(=O)CCS(=O)(=O)C1c1ccc(Cl)cc1 (centres undefined),Potency,[2],16600 nM (active)
same,Potency,[3],inactive
same,Potency,[4],inactive
same,Potency,[5],inactive
same,outcome,[6],inactive
same,outcome,[7],inactive
same,Z-AUC,[8],1.64 (inactive)
same,Z-AUC,[8]; [16],1.76
same,Z-AUC,[8]; measured here: PEO4 Z-AUC,1.36
same,z-score,[9]; [17],0.949
same,z-score,[9]; [18],0.189
same,z-score,[9]; [19],0.774
same,"activity, negative = inhibition",[10]; [20],-12.8% (inactive)
same,"activity, negative = inhibition",[10]; [21],-22.5% (inactive)
same,Potency,[11],inactive
same,Potency,[12],inactive
COc1cccc2c1C(=O)c1c(O)c3c(c(O)c1C2=O)C[C@@](O)(C(=O)CO)CC3OC1CC(N2CCOC(OC)C2)C(O)C(C)O1 (some centres undefined),Potency,[8],7.8 nM (active)
same,Z-AUC,[8]; [16],-3.26
same,Z-AUC,[8]; measured here: PEO4 Z-AUC,-2.98
NC(=O)NC1NC(=O)NC1=O (centres undefined),outcome,[1],inactive
NNC(=O)c1ccncc1,outcome,[1],inactive
C[C@]12CC[C@H]3[C@@H](CC[C@@]45O[C@H]4C(O)=C(C#N)C[C@]35C)[C@H]1CC[C@H]2O,Potency,[2],inactive
same,Potency,[13],inactive
same,Potency,[4],inactive
same,Potency,[5],inactive
same,Potency,[14],inactive
same,outcome,[6],inactive
same,Potency,[15],inactive
same,outcome,[7],inactive
CC(C)=CCC[C@@](C)(O)[C@H]1CC=C(C)CC1,outcome,[1],inactive
O=C(O)CCCc1ccc(N(CCCl)CCCl)cc1,Potency,[2],16600 nM (active)
same,Potency,[13],18700 nM (active)
same,Potency,[4],inactive
same,Potency,[5],16600 nM (active)
same,outcome,[6],inactive
same,Potency,[15],inactive
same,Z-AUC,[8],0.915 (inactive)
same,Z-AUC,[8]; [16],0.822
same,Z-AUC,[8]; measured here: PEO4 Z-AUC,1.2
same,"activity, negative = inhibition",[10]; [20],-9.59% (inactive)
same,"activity, negative = inhibition",[10]; [21],1.97% (inactive)
same,Potency,[11],inactive
CC(C)c1cccc(C(C)C)c1O,Potency,[2],inactive
same,Potency,[3],inactive
same,Potency,[13],inactive
same,Potency,[4],inactive
same,Potency,[5],inactive
same,Potency,[14],inactive
same,outcome,[6],inactive
same,Potency,[15],inactive
same,outcome,[7],inactive
same,Z-AUC,[8],0.183 (inactive)
same,Z-AUC,[8]; [16],0.696
same,Z-AUC,[8]; measured here: PEO4 Z-AUC,0.584
same,z-score,[9]; [17],-1.1
same,z-score,[9]; [18],0.663
same,z-score,[9]; [19],0.666
same,"activity, negative = inhibition",[10]; [20],13.6% (inactive)
same,"activity, negative = inhibition",[10]; [21],4.13% (inactive)
same,Potency,[11],inactive
same,Potency,[12],inactive
CC(NC(C)(C)C)C(=O)c1cccc(Cl)c1 (centres undefined),Potency,[4],inactive
same,Potency,[5],inactive
same,Potency,[14],20900 nM (active)
same,outcome,[6],inactive
same,outcome,[7],inactive
same,Z-AUC,[8],-0.176 (inactive)
same,Z-AUC,[8]; [16],0.0369
same,Z-AUC,[8]; measured here: PEO4 Z-AUC,1.02
same,z-score,[9]; [17],0.679
same,z-score,[9]; [18],0.615
same,z-score,[9]; [19],0.622
C=CCc1ccc(O)c(OC)c1,outcome,[1],inactive
CCC1(c2ccc(N)cc2)CCC(=O)NC1=O (centres undefined),Potency,[2],inactive
same,Potency,[13],inactive
same,Potency,[4],inactive
same,Potency,[14],inactive
same,outcome,[6],inactive
same,outcome,[7],inactive
same,Z-AUC,[8],1.39 (inactive)
same,Z-AUC,[8]; [16],0.942
same,Z-AUC,[8]; measured here: PEO4 Z-AUC,1.02
O=C(O)c1cc(O)c(O)c(O)c1,outcome,[1],inactive
C[C@]12CCC(=O)C=C1CC[C@@H]1[C@H]3CC[C@](C)(O)[C@@]3(C)CC[C@@H]12,Potency,[13],inactive
same,Potency,[14],38200 nM (active)
same,Potency,[15],42900 nM (active)
CC12CCC(CC1)C(C)(C)O2,outcome,[1],inactive
NC(=O)c1cnccn1,outcome,[1],inactive
C[C@](O)(CS(=O)(=O)c1ccc(F)cc1)C(=O)Nc1ccc(C#N)c(C(F)(F)F)c1,Potency,[2],418 nM (active)
same,Potency,[3],662 nM (active)
same,Potency,[4],662 nM (active)
same,Potency,[5],662 nM (active)
same,Potency,[14],inactive
same,Potency,[15],inactive
same,Z-AUC,[8],0.83 (inactive)
same,Z-AUC,[8]; [16],0.549
same,Z-AUC,[8]; measured here: PEO4 Z-AUC,0.67
same,Potency,[11],inactive
O=C1c2ccccc2C(=O)C1C(=O)C(c1ccccc1)c1ccccc1,"activity, negative = inhibition",[10]; [20],4.21% (inactive)
same,"activity, negative = inhibition",[10]; [21],-28% (inactive)
CN1C[C@H](C(=O)N[C@]2(C)O[C@@]3(O)[C@@H]4CCCN4C(=O)[C@H](Cc4ccccc4)N3C2=O)C=C2c3cccc4[nH]cc(c34)C[C@H]21,Potency,[10]; parasite line A,1410 nM (active)
same,Potency,[10]; parasite line B,1580 nM (active)
same,Potency,[11],891 nM (active)
same,Potency,[12],79.4 nM (active)
CN1C(=O)CC(=O)N(c2ccccc2)c2cc(Cl)ccc21,"activity, negative = inhibition",[10]; [20],1.1% (inactive)
same,"activity, negative = inhibition",[10]; [21],-1.48% (inactive)
same,Potency,[11],inactive
same,Potency,[12],inactive
Cc1ncsc1CCCl,"activity, negative = inhibition",[10]; [20],12% (inactive)
same,"activity, negative = inhibition",[10]; [21],0.0082% (inactive)
same,Potency,[11],inactive
same,Potency,[12],inactive
C=C(C)[C@H]1CN[C@H](C(=O)O)[C@H]1CC(=O)O,"activity, negative = inhibition",[10]; [20],3.91% (inactive)
same,"activity, negative = inhibition",[10]; [21],11.4% (inactive)
same,Potency,[11],inactive
O=C1OC(c2ccc(O)c(S(=O)(=O)O)c2)(c2ccc(O)c(S(=O)(=O)O)c2)c2c(Br)c(Br)c(Br)c(Br)c21,"activity, negative = inhibition",[10]; [20],4.12% (inactive)
same,"activity, negative = inhibition",[10]; [21],7.49% (inactive)
same,Potency,[11],inactive
same,Potency,[12],inactive
Nc1ccc([As](=O)(O)O)cc1,"activity, negative = inhibition",[10]; [20],-20% (inactive)
same,"activity, negative = inhibition",[10]; [21],-5.31% (inactive)
same,Potency,[11],inactive
O=C1CN=C(c2ccccc2)c2cc([N+](=O)[O-])ccc2N1,"activity, negative = inhibition",[10]; [20],0.461% (inactive)
same,"activity, negative = inhibition",[10]; [21],15.1% (inactive)
same,Potency,[11],inactive
same,Potency,[12],inactive
O=c1oc2ccccc2c(O)c1Cc1c(O)c2ccccc2oc1=O,"activity, negative = inhibition","[10]; at 12.8 µM (top of the series), parasite line A",7.78% (inactive)
same,"activity, negative = inhibition","[10]; at 12.8 µM (top of the series), parasite line B",2.51% (inactive)
same,Potency,[11],inactive
same,Potency,[12],inactive
COP(=S)(OC)Oc1ccc(S(=O)(=O)N(C)C)cc1,"activity, negative = inhibition",[10]; [20],14.2% (inactive)
same,"activity, negative = inhibition",[10]; [21],1.31% (inactive)
same,Potency,[11],inactive
same,Potency,[12],inactive
Clc1ccc2c(c1)C(c1ccccc1)=NCc1nncn1-2,"activity, negative = inhibition",[10]; [20],-1.68% (inactive)
same,"activity, negative = inhibition",[10]; [21],10.3% (inactive)
same,Potency,[11],inactive
same,Potency,[12],inactive
